Screening data deposited in PubChem by National Center for Advancing Translational Sciences (NCATS).
This is a sample that favours compounds with a hit; in the whole collection about 19% have one here.
IL1B secr inh – qHTS for Inhibitors of Inflammasome Signaling: IL-1-beta AlphaLISA Primary Screen; THP-1 LPS/ATP IL-1B secretion, AlphaLISA, 16 h; hits give low values; activity change, % at 57.5 µM; hit rate 4.7% among 360,000; AID 743279, 2014; in the data active = activity change below about -50%; inconclusive = mostly about -30% to -49%
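THP-1 cells pretreated 1 hr with compounds (up to 57.5 uM final), then stimulated with LPS (250 ng/mL final) plus ATP (1.25 mM final); secreted IL-1B measured by AlphaLISA after 16 hr, decreased signal indicating inhibition.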
HT1080NT lethal – qHTS for induction of synthetic lethality in tumor cells producing 2HG: qHTS for the HT-1080-NT fibrosarcoma cell line; HT-1080-NT fibrosarcoma viability, CellTiter-Glo ATP luminescence, 48 h; Potency, µM (highest dose often 46.1 µM), without a hit: at the top dose activity, negative = less viability, usual class: cytotoxic; hit rate 1.6% among 360,000;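 also: NT is the 2HG producing partner of a matched IDH1 knockdown line; potency is read from the fitted curve at half-maximal effect; 0% = DMSO-treated cells and -100% = media-only wells without cells; nearly all actives have a fitted effect of over 55% in size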
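HT-1080-NT fibrosarcoma cells (2HG-overproducing), 750 cells/well in RPMI with 5% FBS, dosed after 2 h and incubated 48 h at 37C. CellTiter-Glo luminescence normalized to DMSO and no-cell wells; concentration-response curves fitted and classed.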
TDP1 cell noCPT – qHTS for Inhibitors of human tyrosyl-DNA phosphodiesterase 1 (TDP1): qHTS in cells in absence of CPT; AID 686978, 2013; DT40 Tdp1-/- hTDP1 cells, no CPT, ATP luminescence, 48 h; hit rate 15% among 420,000; Potency, µM (series often up to 46.2 µM), inactives show top-dose activity change, negative = growth inhibition, actives largely listed as inhibitors; also: potency is read from the fitted curve at half-maximal effect; nearly all actives have a fitted effect of over 55% in size
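A cellular qHTS used chicken DT40 cells lacking endogenous Tdp1 but carrying stably transfected human TDP1. Compounds were applied without camptothecin, and cell growth kinetics were judged by ATP-dependent luminescence after ≥48 hr.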
uPA surface inh – qHTS for Inhibitors of Cell Surface uPA Generation. cell surface uPA generation assay, qHTS. Potency, µM (doses to about 38.3 µM), without a hit: at the top dose activity change, negative = inhibition, most hits filed as inhibitors. hit rate 0.31% among 330,000; active = well fitted inhibition curve with a large enough effect; inconclusive = small, poorly fitted or top-dose-only effect; inactive = no such curve, though single readings can be large or run the other way; tested in mouse RAW 264.7 cells; also: potency is read from the fitted curve at half-maximal effect; nearly all actives have a fitted effect of over 55% in size
HT1080 IDH1KD tx – qHTS for induction of synthetic lethality in tumor cells producing 2HG: qHTS for the HT-1080-IDH1KD cell line | HT-1080 IDH1 knockdown viability, ATP luminescence, 48 h | Potency, µM (highest dose often 46.1 µM), inactives show top-dose activity, negative = toxicity, most hits filed as cytotoxic | hit rate 2% among 360,000 | AID 686971, 2013;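 also: potency is read from the fitted curve at half-maximal effect; 0% = DMSO wells and -100% = cell-free medium wells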
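Using the IDH1-knockdown HT-1080 line run in the same batch and compound series as the NT line, viability after 48 h at 37 °C was determined by CellTiter-Glo luminescence and expressed as % activity.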
TDP1 cell CPT – qHTS for Inhibitors of human tyrosyl-DNA phosphodiesterase 1 (TDP1): qHTS in cells in presence of CPT; chicken DT40 Tdp1-/-;hTDP1 cells + 20 nM CPT, ATP luminescence, 48 h; Potency, µM (series often up to 46.2 µM), without a hit: at the top dose activity change, negative = growth inhibition, most hits filed as inhibitors; hit rate 12% among 420,000; AID 686979, 2013; also: potency is read from the fitted curve at half-maximal effect; nearly all actives have a fitted effect of over 55% in size
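Cell growth measured by CellTiter-Glo luminescence after a minimum 48 h, 37 C compound exposure with 20 nM CPT in Tdp1-knockout DT40 cells stably expressing hTDP1, seeded 400/well; qHTS titration format.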
* = called active by the depositor; u = inconclusive; x = no result given. Unless noted, calls follow the shape of the dose curve; as a rule, active = well fitted curve in the direction sought with a large enough effect; inconclusive = small, poorly fitted or top-dose-only effect, or another doubt; inactive = no such curve, though single readings can be large; an effect the other way counts as inactive or inconclusive. Unless noted, % is scaled to controls: 0 for no effect and ±100 for the full control effect.

SMILES	IL1B secr inh	HT1080NT lethal	TDP1 cell noCPT	uPA surface inh	HT1080 IDH1KD tx	TDP1 cell CPT
CCc1ccc(NC2=NCCCS2)cc1	-9.8	12.0%	u	-0.8%	7.8%	-28.5%
CC(C)OP(=O)(OC(C)C)C(NCc1ccccc1)c1ccccc1 (stereo not given)	-19.3	1.0%	23.1µM*	4.5%	0.5%	u
Brc1ccc2[nH]cc(C=NN3CCCCCC3)c2c1	7.0	4.5%	13µM*	0.3%	10.7%	23.1µM*
COc1ccc(NC(=O)Nc2cccc3c2O[C@H](CN(C)C(=O)NC2CCCCC2)[C@@H](C)CN([C@H](C)CO)C3=O)cc1	u	2.8%	u	-16.3%	0.4%	u
CCc1cc2c(=O)n(C(C)C(=O)OC3CCCCC3)cnc2s1 (stereo not given)	1.7	2.1%	u	13.8%	-9.3%	u
C=C1C(=O)O[C@@H]2C[C@@H](C)[C@@H]3C4OC4C(=O)[C@@]3(C)[C@@H](O)[C@H]12 (stereo not given in full)	-113.0*	14.6µM*	0.517µM*	96.4%	9.2µM*	1.03µM*
COc1cc2[nH]c(=O)n(Cc3ccc(C(=O)N4CCN(c5ccc(Cl)cc5)CC4)cc3)c(=O)c2cc1OC	x	x	2.91µM*	x	x	3.26µM*
CCCC1=Nc2cc(C(=O)NCCCN(CC)CC)ccc2Sc2ccccc21	x	x	29.1µM*	x	x	u
COc1cc(OC)c(OC)cc1C=O	0.3	29.5%	u	8.9%	3.1%	6.8%
COC(=O)C1=C(c2ccc(S(C)(=O)=O)cc2)C[C@@H]2CC[C@H]1N2C(=O)NCc1ccccc1	-2.9	-0.7%	-18.6%	-1.4%	8.2%	-15.5%
Cc1ccc(C)c(N2CCN(C(=O)CCNS(=O)(=O)c3ccc4c(c3)oc(=O)n4C)CC2)c1	2.6	-16.0%	u	-13.7%	-1.6%	u
COc1ccccc1CN1CCCC(C(=O)c2ccccc2OC)C1 (stereo not given)	-11.0	-15.5%	u	-1.6%	-14.0%	8.2µM*
COC(=O)C1=C(c2ccccc2)C[C@@H]2CC[C@H]1N2C	-5.9	0.0%	8.9%	-0.2%	-2.4%	5.8%
CCOC(=O)C1SC2(C(F)F)CC1(O)c1c(c(OC)c3occc3c1OC)O2 (stereo not given)	3.7	-13.4%	u	-21.4%	23.4%	u
COc1cc2c(cc1OC)C(C1c3cc4c(cc3CCN1C)OCO4)OC2=O (stereo not given)	0.9	20.3%	4.6%	0.2%	2.5%	1.3%
O=[N+]([O-])c1ccc(-c2ccccc2)c([As](=O)(O)O)c1	-18.3	-28.9%	9.2µM*	3.5%	-26.3%	13µM*
Cc1cccc(NC(=O)c2ncn3c2C(=O)NC[C@H]3C)c1	-8.6	-0.2%	u	x	-1.5%	-23.8%
CCCC1=Nc2cc(C(=O)NCCc3ccc(OCC)cc3)ccc2Sc2ccccc21	x	x	20.6µM*	x	x	u
Cc1cccc(N2C(=O)NC(=O)/C(=C\C=C\c3ccco3)C2=O)c1	-95.6*	u	8.2µM*	10µM*	u	2.91µM*
C[C@@H]1O[C@@H](O[C@H]2CC[C@]3(C=O)C4CC[C@]5(C)[C@@H](C6=CC(=O)OC6)CC[C@]5(O)[C@@H]4CC[C@]3(O)C2)[C@H](O)[C@H](O)[C@H]1O (stereo not given in full)	x	x	0.326µM*	x	x	0.366µM*
CS(=O)(=O)c1ccc(C2=C(CNC(=O)c3nccs3)[C@H]3CC[C@@H](C2)N3Cc2ccccc2)cc1	-2.3	0.1%	u	x	3.5%	-2.8%
COC(=O)C1=C(c2ccc(OCc3ccccc3)cc2)C[C@@H]2CC[C@H]1N2C(=O)NCc1ccc2c(c1)OCO2	-19.1	-13.2%	4.11µM*	x	-14.6%	5.8µM*
Cc1c2cnn(CC(=O)N3CCC4(CC3)OCCO4)c(=O)c2c(C)n1Cc1ccccc1	2.2	2.2%	u	-4.9%	3.3%	-6.9%
CS(=O)(=O)N1Cc2ccccc2-n2nncc2C1	2.6	13.6%	-11.3%	2.8%	8.3%	-27.9%
CN1CCN(c2cc(N3CCCCCC3)c(F)cc2[N+](=O)[O-])CC1	-56.5*	-7.0%	29.1µM*	-3.3%	0.4%	u
SMILES	IL1B secr inh	HT1080NT lethal	TDP1 cell noCPT	uPA surface inh	HT1080 IDH1KD tx	TDP1 cell CPT
Cn1c(=O)n(C)c2cc([N+](=O)[O-])c(N3CCNCC3)cc21	11.0	-6.8%	2.9%	3.4%	0.4%	-13.0%
COc1ccc2c(c1OC)CN1CCc3cc4c(cc3[C@H]1C2)OCO4	-3.9	-0.3%	13µM*	u	-0.2%	14.6µM*
Cc1ccc(N2C(=O)NC(=O)/C(=C\C=C\c3ccco3)C2=O)cc1C	-105.1*	-15.9%	5.17µM*	-7.6%	-22.3%	2.59µM*
CCOc1cc2[nH]c(=O)n(CCCCC(=O)N3CCN(c4ccccc4)CC3)c(=O)c2cc1OCC	x	x	5.17µM*	x	x	u
O=c1[nH]c(=O)n(CCc2ccccc2)c(O)c1C=NC1CC1	12.4	16.0%	-6.9%	-0.9%	21.0%	2.3%
CCC1C(=O)OC[C@H]1Cc1cncn1C (stereo not given in full)	x	x	-5.7%	x	x	5.3%
COC(=O)C1=C(c2cccc(OCc3ccccc3)c2)C[C@@H]2CC[C@H]1N2C(=O)NCc1ccc(OC)c(OC)c1	-25.6	-0.8%	14.6µM*	-1.1%	-21.1%	16.4µM*
CCN1CCN(C(=O)COc2cc(=O)n(CC)c3ccccc23)CC1	-21.4	-4.8%	0.7%	-6.9%	-7.7%	0.7%
CNC(=O)O/N=C/C(C)(C)S(C)=O (stereo not given)	x	x	10.2%	x	x	7.5%
CN(C)c1ccc(/C=C/C=C2/C(=O)NC(=O)N(c3ccccc3)C2=O)cc1	-106.7*	4.61µM*	4.11µM*	4.2%	6.51µM*	2.91µM*
